Activity calls are given as the source filed them. Unless noted, the rule behind the calls is not given here.
Assays:
[1] = HepG2 liver cancer cell viability effects, profiling panel, resazurin fluorescence, 24 h, PK04 Diversity Set (AID 1172); details: higher = more signal
[2] = basal S. cerevisiae growth modulation, no modifier, primary screen, OD600, strain BY4716, 24 h, basal condition (AID 1173); details: OD600, 24 h, higher = more signal, called active from +8 up or from −8 down
[3] = MM1S myeloma cell viability, profiling panel, resazurin fluorescence, basal, 24 h, PK04 Diversity Set (AID 1174); details: higher = more signal, called active from +8 up or from −8 down;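 note: MM1S multiple myeloma cell line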
[4] = biological target: Dihydroorotate dehydrogenase (quinone), mitochondrial (Plasmodium falciparum (isolate 3D7)) (UniProt Q08210); assay: PfDHODH enzyme inhibitors, primary screen, biochemical, C-terminal His tag, absorbance 600 nm (AID 1175); details: DCIP absorbance 600 nm, higher = more signal, called active from +8 up or from −8 down;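 note: recombinant parasite enzyme with a five histidine tag at its C terminus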
Chain of Dihydroorotate dehydrogenase (quinone), mitochondrial (Plasmodium falciparum (isolate 3D7)) (Q08210 whole entry, looked up): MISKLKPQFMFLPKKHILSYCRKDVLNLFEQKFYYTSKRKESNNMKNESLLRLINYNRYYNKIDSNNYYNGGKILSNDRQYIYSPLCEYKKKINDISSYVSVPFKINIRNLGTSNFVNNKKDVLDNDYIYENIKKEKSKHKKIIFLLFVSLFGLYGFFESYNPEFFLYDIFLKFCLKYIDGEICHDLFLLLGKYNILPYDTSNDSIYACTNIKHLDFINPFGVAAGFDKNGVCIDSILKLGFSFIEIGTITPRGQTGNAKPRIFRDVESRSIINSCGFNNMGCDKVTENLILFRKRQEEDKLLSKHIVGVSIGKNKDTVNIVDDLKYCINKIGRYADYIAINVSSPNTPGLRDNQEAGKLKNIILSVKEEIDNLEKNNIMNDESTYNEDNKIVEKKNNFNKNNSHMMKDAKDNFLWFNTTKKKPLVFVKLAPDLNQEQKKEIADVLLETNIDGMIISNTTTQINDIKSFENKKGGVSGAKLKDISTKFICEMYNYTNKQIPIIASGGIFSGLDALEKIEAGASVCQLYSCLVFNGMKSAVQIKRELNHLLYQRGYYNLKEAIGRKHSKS

[5] = P. aeruginosa biofilm formation inhibitors, primary screen, strain PAO1, LB-PBS medium, absorbance 600 nm (AID 1176); details: P. aeruginosa PAO1 growth/biofilm, A600, 12 h; higher = more signal
[6] = S. cerevisiae RM11-1a growth modifiers, primary screen, strain RM11-1a, OD600, basal, 24 h (AID 1177); details: OD600, 24 h, higher = more signal, called active from +8 up or from −8 down;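 note: cultures grown under basal conditions with no added stressor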
[7] = E. coli acrAB mutant growth effects, primary screen, E. coli filamentation inducers, strain DRC39, OD650, 24 h (AID 1178); details: higher = more signal, called active from +8 up or from −8 down;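 note: growth measured as culture turbidity by optical density at 650 nm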
[8] = E. coli acrAB mutant growth effects, primary screen, E. coli filamentation inducers, strain DRC39, OD650, 48 h (AID 1179);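 note: screen aims at cell division blockers that make cells filament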; details: E. coli DRC39 delta-acrAB growth, higher = more signal, called active from +8 up or from −8 down
[9] = RPMI8226 myeloma cell viability, profiling panel, resazurin fluorescence, basal, 24 h, PK04 Diversity Set (AID 1180); details: higher = more signal;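 note: RPMI8826 multiple myeloma cell line at 5000 cells per well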
[10] = biological target: E3 ubiquitin-protein ligase XIAP (Homo sapiens) (UniProt P98170); assay: XIAP binders, primary screen, biophysical, small-molecule microarray, fluorescence 635 nm (AID 1181); details: small-molecule microarray binding, higher = more signal;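 note: score merges 667 nm emission and signal to noise over triplicate slides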
Chain of E3 ubiquitin-protein ligase XIAP (Homo sapiens) (P98170 whole entry, looked up): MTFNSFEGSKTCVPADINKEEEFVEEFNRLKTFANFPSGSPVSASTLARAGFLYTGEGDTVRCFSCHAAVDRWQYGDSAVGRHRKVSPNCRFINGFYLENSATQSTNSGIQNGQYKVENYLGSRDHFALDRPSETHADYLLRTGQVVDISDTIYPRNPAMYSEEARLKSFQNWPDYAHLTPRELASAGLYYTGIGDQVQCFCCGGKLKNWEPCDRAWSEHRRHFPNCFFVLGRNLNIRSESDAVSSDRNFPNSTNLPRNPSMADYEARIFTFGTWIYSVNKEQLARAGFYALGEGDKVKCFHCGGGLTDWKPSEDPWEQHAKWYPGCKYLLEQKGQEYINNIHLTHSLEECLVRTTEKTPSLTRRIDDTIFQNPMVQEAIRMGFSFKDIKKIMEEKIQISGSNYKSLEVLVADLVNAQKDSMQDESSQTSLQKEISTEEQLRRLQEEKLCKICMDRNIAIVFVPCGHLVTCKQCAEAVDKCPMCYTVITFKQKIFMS

[11] = tested on: XIP peptide (Xip251-270) binding; assay: small-molecule binders of XIP peptide, primary screen, biochemical, small-molecule microarray, fluorescence 635/667 nm, 0.1 µg/mL protein (AID 1182); details: fluorescent protein binding, 635 nm, higher = more signal, called active from +8 up or from −8 down
XIP peptide (Xip251-270) = assay: small-molecule binders of XIP peptide, primary screen, biochemical, small-molecule microarray, fluorescence 635/667 nm, 0.5 µg/mL protein (AID 1183); details: small-molecule microarray binding, fluorescence 635 nm; higher = more signal
[12] = Plasmodium falciparum growth inhibition, primary screen, strain 3D7, DAPI fluorescence, 100 nL (AID 1184);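 note: parasites grown inside human red blood cells in medium with human serum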; details: P. falciparum 3D7 growth, 3 d, higher = more signal
[13] = biological target: Homeobox protein Hox-A13 (Mus musculus) (UniProt Q62424); assay: inhibitors of HoxA13-DNA binding, primary screen, biochemical, fluorescence polarization, labeled oligonucleotide (AID 1185); details: 15 min, higher = more signal, called active from +8 up or from −8 down
Chain of Homeobox protein Hox-A13 (Mus musculus) (Q62424 whole entry, looked up): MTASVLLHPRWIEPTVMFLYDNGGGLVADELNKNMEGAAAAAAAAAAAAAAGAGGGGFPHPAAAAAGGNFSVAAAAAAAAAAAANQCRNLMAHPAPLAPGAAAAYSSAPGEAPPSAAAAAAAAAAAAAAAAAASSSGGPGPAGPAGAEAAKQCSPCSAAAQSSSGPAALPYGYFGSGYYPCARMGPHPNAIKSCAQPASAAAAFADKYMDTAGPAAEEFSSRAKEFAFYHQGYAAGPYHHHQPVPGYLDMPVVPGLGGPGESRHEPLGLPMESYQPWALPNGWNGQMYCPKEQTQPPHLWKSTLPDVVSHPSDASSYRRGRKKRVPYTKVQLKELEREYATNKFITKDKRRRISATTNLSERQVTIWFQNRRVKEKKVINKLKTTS

[14] = inhibitors of hydroxyurea-induced Chk1 phosphorylation, primary screen, imaging, HeLa, phospho-Chk1 antibody, percent positive cells (AID 1186); details: hydroxyurea-induced phospho-Chk1 immunofluorescence imaging, higher = more signal
[15] = inhibitors of hydroxyurea-induced Chk1 phosphorylation, primary screen, imaging, HeLa, phospho-Chk1 nuclear intensity (AID 1187); details: hydroxyurea-induced phospho-Chk1 immunofluorescence imaging, higher = more signal

Row | Compound | z-score [1] | z-score [2] | z-score [3] | composite z-score [4] | z-score [5] | z-score [6] | z-score [7] | z-score [8] | z-score [9] | composite z-score [10] | composite z-score [11] | composite z-score (XIP peptide (Xip251-270)) | z-score [12] | z-score [13] | z-score [14] | z-score [15]
1 | NC(N)=NCc1cn(CCc2c[nH]c3ccccc23)nn1 | -0.739 | 0.274 (inactive) | -0.237 (inactive) | -26.7 (active) | 0.0429 (inactive) | 0.191 (inactive) | 0.148 (inactive) | -0.0579 (inactive) | -0.533 | -0.163 | 1.35 (inactive) | 0.937 | 0.743 | -2.09 (inactive) | 0.568 (inactive) | -0.248 (inactive)
2 | CN(C)CCCNC(=O)[C@@H]1c2ccccc2C(=O)N(CC23CC4CC(CC(C4)C2)C3)[C@H]1c1ccc(CO)cc1 | -0.701 | -3.33 (inactive) | -0.809 (inactive) | -0.184 (inactive) | 0.0435 (inactive) | 0.28 (inactive) | 0.309 (inactive) | 0.401 (inactive) | -0.692 | 0.0973 | 1.18 (inactive) | 0.824 | -2.18 | 3.41 (inactive) | 0.595 (inactive) | 1.05 (inactive)
3 | C[C@]1(C(=O)NCCN2CCOCC2)c2ccccc2C(=O)N(Cc2ccc(OC(F)(F)F)cc2)[C@H]1c1ccc(CO)cc1 | 0.209 | -0.427 (inactive) | -0.191 (inactive) | -0.277 (inactive) | 0.0435 (inactive) | -0.393 (inactive) | 0.815 (inactive) | 0.121 (inactive) | 0.206 | -0.0663 | -0.0513 (inactive) | 0.466 | -1.08 | -4.78 (inactive) | -0.198 (inactive) | -0.0723 (inactive)
4 | COc1cc(CO)cc(I)c1O[C@H]1C=C(C(=O)NCCO)C[C@@H](NCc2ccccc2F)[C@@H]1O | -0.0271 | -2.31 (inactive) | -0.233 (inactive) | 1.28 (inactive) | -0.365 (inactive) | 1.09 (inactive) | 0.491 (inactive) | 0.41 (inactive) | 0.559 | 0.0669 | -0.346 (inactive) | 0.481 | -2.98 | -7.62 (inactive) | -0.24 (inactive) | 0.959 (inactive)
5 | O=C1NC(=O)C2C1C=CC(C(O)c1c(F)cccc1Cl)N2Nc1ccccn1 (centres undefined) | -1.73 | 1.19 (inactive) | -1.65 (inactive) | 0.722 (inactive) | 0.543 (inactive) | -0.0601 (inactive) | -0.883 (inactive) | -0.0739 (inactive) | -1.74 | 0.118 | 0.49 (inactive) | 0.833 | -0.362 | -2.19 (inactive) | 0.578 (inactive) | 0.135 (inactive)
6 | CCOC(=O)C[C@H]1[C@H](OC(=O)c2ccc(C(=O)c3ccccc3)cc2)[C@@H](NC(=O)c2ccc3ccccc3c2)c2cc(OCCCO)ccc2N1C(=O)c1ccccc1 | -0.55 | -0.592 (inactive) | -0.377 (inactive) | -0.46 (inactive) | 0.055 (inactive) | -0.617 (inactive) | 0.347 (inactive) | 0.212 (inactive) | -0.539 | -0.0367 | 1.39 (inactive) | 0.444 | 1.45 | -0.683 (inactive) | 0.451 (inactive) | 0.0368 (inactive)
7 | COCCOC(=O)N1C(=O)[C@@]2(c3cc(C#CC4(O)CCCCCC4)ccc31)[C@H](c1ccccc1OCCO)N1[C@H](c3ccccc3)[C@H](c3ccccc3)OC(=O)[C@H]1[C@@H]2C(N)=O | -1.51 | 1.53 (inactive) | -8.29 (active) | 0.173 (inactive) | 1.91 (inactive) | 2.91 (inactive) | -0.197 (inactive) | -0.31 (inactive) | -6.79 | -0.287 | 0.151 (inactive) | 0.774 | -2.07 | -2.04 (inactive) | 0.141 (inactive) | -0.377 (inactive)
8 | COc1ccc(C#Cc2ccc3c(c2)[C@]2(C(=O)N3)[C@H](C(=O)N3CCc4cc(OC)c(OC)cc4C3)[C@H]3C(=O)O[C@H](c4ccccc4)[C@H](c4ccccc4)N3[C@@H]2c2ccc(O)cc2)cc1 | -0.235 | 0.507 (inactive) | -0.443 (inactive) | -0.719 (inactive) | 1.45 (inactive) | 1.36 (inactive) | 0.0877 (inactive) | 0.307 (inactive) | -0.482 | -0.277 | 0.786 (inactive) | 0.578 | -1.48 | -1.05 (inactive) | -0.24 (inactive) | -0.218 (inactive)
9 | COCCOC(=O)N1C(=O)[C@@]2(c3cc(C#CCC(C(=O)OC)C(=O)OC)ccc31)[C@H](c1ccc(OCCO)cc1)N1[C@H](c3ccccc3)[C@H](c3ccccc3)OC(=O)[C@H]1[C@@H]2C(=O)N1CCN(c2ncccn2)CC1 | 1.27 | 0.588 (inactive) | -0.199 (inactive) | 1.35 (inactive) | 2.06 (inactive) | 1.82 (inactive) | 0.362 (inactive) | -0.108 (inactive) | 0.262 | -0.22 | 1.42 (inactive) | 0.824 | -2.25 | 2.08 (inactive) | -0.163 (inactive) | -0.0755 (inactive)

From PubChem BioAssay
